The values that follow come from PMC7826789 (International Journal of Molecular Sciences, 2021).

Turning to `COc1cc(C=NNc2ncnc3c2cnn3-c2ccccc2)ccc1O` [GW513184X], in the assay with AurkA, the Kinases covered result is recorded as “AurkA”.

For `COc1cc(-c2cncc(-c3cnn(C4CCNCC4)c3)c2)cc(OC)c1OC` [K05908], the results for the Kinases covered entry in the assay on BMPR1A and in the assay with BMPR1B were “BMPR1A” and “BMPR1B”, respectively.

Take `CC(C)N1CC(=O)N(C)c2cnc(Nc3cccc(S(=O)(=O)CCN4CCOCC4)c3)nc21` [BI00009348]: the Kinases covered result in the assay on BMPR2 was “BMPR2”.

For the molecule `C=CC(=O)Nc1cc(-n2c(=O)ccc3cnc4ccc(-c5ccc(NS(C)(=O)=O)cc5)cc4c32)ccc1C` [BMX-IN-1], the Kinases covered result with BMX is “BMX”.

With `COc1ccc2[nH]c3c4[nH]c5ccc(OC)cc5c4c4c(c3c2c1)C(=O)NC4=O` [GW296115X], the Kinases covered result in the assay with BRSK1 was “BRSK1”; in the assay with BRSK2 it was “BRSK2”.
